# In PMC12820563, “FoxP3 forms a head-to-head dimer in vivo and stabilizes its multimerization on adjacent microsatellites”:
# The full ranking holds about 16,000 sequences; the median of “rpm ratio (pull-down/input)” is about 0.94, and the highest 2% start at about 1.7. The sample as a whole holds a higher share of the highest values than the screen did.
# Molecular target: T1, MBP-FoxP1dN (Mus musculus, UniProt P58462 326-579)
# T1 sequence: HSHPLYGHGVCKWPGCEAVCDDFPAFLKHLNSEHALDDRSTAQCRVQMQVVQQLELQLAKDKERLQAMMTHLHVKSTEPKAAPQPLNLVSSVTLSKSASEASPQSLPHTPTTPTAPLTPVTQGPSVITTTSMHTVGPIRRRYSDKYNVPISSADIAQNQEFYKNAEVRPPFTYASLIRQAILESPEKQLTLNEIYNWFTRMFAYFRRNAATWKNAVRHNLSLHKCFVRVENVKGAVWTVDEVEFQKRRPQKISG
# Experiment: PD-seq (MBP pull-down with sequencing); 20 mM Tris-HCl pH 7.5, 100 mM NaCl, 1.5 mM MgCl2, 0.4 uM protein, 0.1 uM dsDNA library, 30 min, room temperature, amylose pull-down; high values mean tight binding
# Conditions: protein: recombinant; tags: His6-MBP; chain copies: 2; dsDNA, one strand shown
# Method in brief: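 Mouse FoxP3 or FoxP1 fragment lacking the N-terminus, His6-MBP-tagged and expressed in E. coli, was incubated at 0.4 µM with 0.1 µM Klenow-filled degenerate double-stranded DNA library for 30 min at room temperature in Tris pH 7.5 buffer with NaCl and MgCl2. Complexes captured on amylose resin were washed three times and their DNA sequenced on Illumina. Binding is reads-per-million enrichment of pull-down over input, replicates pooled.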
row,Sequence,binding signal
1,GATGATTGTTCTCCCAGCTGATGAATTTTTACTATCGAGTAAACAAATTTTCCTAATCTTTCTGTTCAAGCGCCATCTAC,1.1 RPM ratio (pull-down/input)
2,GATGATTGTTCTCCCAGCTGATGAATTATTGCTTTCGAGTAAACAAATTTTCCTAATCTTTCTGTTCAAGCGCCATCTAC,1.74 RPM ratio (pull-down/input)
3,GATGATTGTTCTCCCAGCTGATGAATTGATGCATTCGAGTAAACAAATTTTCCTAATCTTTCTGTTCAAGCGCCATCTAC,1.74 RPM ratio (pull-down/input)
4,GATGATTGTTCTCCCAGCTGATGAATTATAACCCTCGAGTAAACAAATTTTCCTAATCTTTCTGTTCAAGCGCCATCTAC,0.997 RPM ratio (pull-down/input)
5,GATGATTGTTCTCCCAGCTGATGAATTAAAGGAATCGAGTAAACAAATTTTCCTAATCTTTCTGTTCAAGCGCCATCTAC,0.934 RPM ratio (pull-down/input)
6,GATGATTGTTCTCCCAGCTGATGAATTTTGAGGGTCGAGTAAACAAATTTTCCTAATCTTTCTGTTCAAGCGCCATCTAC,0.774 RPM ratio (pull-down/input)
7,GATGATTGTTCTCCCAGCTGATGAATTGATAAAATCGAGTAAACAAATTTTCCTAATCTTTCTGTTCAAGCGCCATCTAC,1.14 RPM ratio (pull-down/input)
8,GATGATTGTTCTCCCAGCTGATGAATTCTATACGTCGAGTAAACAAATTTTCCTAATCTTTCTGTTCAAGCGCCATCTAC,0.962 RPM ratio (pull-down/input)
9,GATGATTGTTCTCCCAGCTGATGAATTTGCAGCATCGAGTAAACAAATTTTCCTAATCTTTCTGTTCAAGCGCCATCTAC,1.09 RPM ratio (pull-down/input)
10,GATGATTGTTCTCCCAGCTGATGAATTAACACGCTCGAGTAAACAAATTTTCCTAATCTTTCTGTTCAAGCGCCATCTAC,1.02 RPM ratio (pull-down/input)
11,GATGATTGTTCTCCCAGCTGATGAATTCTAGTGGTCGAGTAAACAAATTTTCCTAATCTTTCTGTTCAAGCGCCATCTAC,0.86 RPM ratio (pull-down/input)
12,GATGATTGTTCTCCCAGCTGATGAATTGTTTAGGTCGAGTAAACAAATTTTCCTAATCTTTCTGTTCAAGCGCCATCTAC,1.93 RPM ratio (pull-down/input)
13,GATGATTGTTCTCCCAGCTGATGAATTCGCCACTTCGAGTAAACAAATTTTCCTAATCTTTCTGTTCAAGCGCCATCTAC,0.857 RPM ratio (pull-down/input)
14,GATGATTGTTCTCCCAGCTGATGAATTTTTTTAGTCGAGTAAACAAATTTTCCTAATCTTTCTGTTCAAGCGCCATCTAC,1.05 RPM ratio (pull-down/input)
15,GATGATTGTTCTCCCAGCTGATGAATTCTTTTGATCGAGTAAACAAATTTTCCTAATCTTTCTGTTCAAGCGCCATCTAC,0.969 RPM ratio (pull-down/input)
16,GATGATTGTTCTCCCAGCTGATGAATTTCTGTTATCGAGTAAACAAATTTTCCTAATCTTTCTGTTCAAGCGCCATCTAC,1.69 RPM ratio (pull-down/input)
17,GATGATTGTTCTCCCAGCTGATGAATTCAAACAATCGAGTAAACAAATTTTCCTAATCTTTCTGTTCAAGCGCCATCTAC,1.81 RPM ratio (pull-down/input)

row,Sequence,binding signal
1,GATGATTGTTCTCCCAGCTGATGAATTGTGTAATTCGAGTAAACAAATTTTCCTAATCTTTCTGTTCAAGCGCCATCTAC,1.32 RPM ratio (pull-down/input)
2,GATGATTGTTCTCCCAGCTGATGAATTAACAATATCGAGTAAACAAATTTTCCTAATCTTTCTGTTCAAGCGCCATCTAC,1.87 RPM ratio (pull-down/input)
3,GATGATTGTTCTCCCAGCTGATGAATTCCGTACCTCGAGTAAACAAATTTTCCTAATCTTTCTGTTCAAGCGCCATCTAC,0.829 RPM ratio (pull-down/input)
4,GATGATTGTTCTCCCAGCTGATGAATTCCGAGATTCGAGTAAACAAATTTTCCTAATCTTTCTGTTCAAGCGCCATCTAC,0.799 RPM ratio (pull-down/input)
5,GATGATTGTTCTCCCAGCTGATGAATTCTGCGCGTCGAGTAAACAAATTTTCCTAATCTTTCTGTTCAAGCGCCATCTAC,0.978 RPM ratio (pull-down/input)
6,GATGATTGTTCTCCCAGCTGATGAATTAGTGTCGTCGAGTAAACAAATTTTCCTAATCTTTCTGTTCAAGCGCCATCTAC,0.949 RPM ratio (pull-down/input)
7,GATGATTGTTCTCCCAGCTGATGAATTGACATTATCGAGTAAACAAATTTTCCTAATCTTTCTGTTCAAGCGCCATCTAC,1.5 RPM ratio (pull-down/input)
8,GATGATTGTTCTCCCAGCTGATGAATTCTCTTTATCGAGTAAACAAATTTTCCTAATCTTTCTGTTCAAGCGCCATCTAC,0.967 RPM ratio (pull-down/input)
9,GATGATTGTTCTCCCAGCTGATGAATTGTCACAGTCGAGTAAACAAATTTTCCTAATCTTTCTGTTCAAGCGCCATCTAC,1.08 RPM ratio (pull-down/input)
10,GATGATTGTTCTCCCAGCTGATGAATTCTGTACATCGAGTAAACAAATTTTCCTAATCTTTCTGTTCAAGCGCCATCTAC,1.09 RPM ratio (pull-down/input)
11,GATGATTGTTCTCCCAGCTGATGAATTTGATTGATCGAGTAAACAAATTTTCCTAATCTTTCTGTTCAAGCGCCATCTAC,1.1 RPM ratio (pull-down/input)
12,GATGATTGTTCTCCCAGCTGATGAATTGAATAAGTCGAGTAAACAAATTTTCCTAATCTTTCTGTTCAAGCGCCATCTAC,0.918 RPM ratio (pull-down/input)
13,GATGATTGTTCTCCCAGCTGATGAATTCCGGGATTCGAGTAAACAAATTTTCCTAATCTTTCTGTTCAAGCGCCATCTAC,0.754 RPM ratio (pull-down/input)
14,GATGATTGTTCTCCCAGCTGATGAATTAGAAACTTCGAGTAAACAAATTTTCCTAATCTTTCTGTTCAAGCGCCATCTAC,0.892 RPM ratio (pull-down/input)
15,GATGATTGTTCTCCCAGCTGATGAATTTCTAGTTTCGAGTAAACAAATTTTCCTAATCTTTCTGTTCAAGCGCCATCTAC,0.858 RPM ratio (pull-down/input)
16,GATGATTGTTCTCCCAGCTGATGAATTGGTCGCGTCGAGTAAACAAATTTTCCTAATCTTTCTGTTCAAGCGCCATCTAC,1.03 RPM ratio (pull-down/input)
